Gli-Sufu block: blocks Gli-Sufu signaling in a luciferase reporter. AID 588413. Sufu-KO-LIGHT fibroblasts, Gli luciferase reporter luminescence. inhibition, % at 5 µM. 0.74% of 340,000 active;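 active = inhibition above about 55%, limit read from the data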;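 also: 0% = DMSO-treated cells and 100% = wells with medium but no cells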
697 NFkB inh: inhibitors of the PMA/ionomycin-induced NF-kB reporter in 697 B cells | 697 B-cell NF-kB luciferase reporter, 16 h | inhibition, % at 4 µM | 0.33% of 330,000 active; in the data active = inhibition above about 35%
NR2F2 inh: blocks human COUP-TFII nuclear receptor | P24468 | HEK293T NGFI-A luciferase reporter, luminescence | inhibition, % at 8.6 µM | 0.7% of 370,000 active;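 active = inhibition above a per-plate cutoff, mean inhibition of test wells between control levels plus 3 SD, cut at about 38% in these data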;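 also: cells cotransfected with COUP-TFII expression vector driving the NGFI-A reporter; 0% = median of COUP-TF2 test wells and 100% = reporter-only cells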
Jurkat NFkB inh: inhibitors of the PMA/ionomycin-induced NF-kB reporter in Jurkat cells. inhibition, % at 4 µM. AID 435003. 0.53% of 330,000 active. PMA/ionomycin-induced NF-kB luciferase reporter, luminescence; in the data active = inhibition above about 50%
GalR3 antagonist: human GalR3 antagonism | O60755 | HEK293 GalR3-CNG cAMP membrane potential fluorescence; galR3 body fused to GalR1 C-terminus | inhibition, % at 3 µM | 0.44% of 360,000 active | AID 651719;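 active = inhibition above the screen-wide average plus 3 SD, cut at about 13% in these data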;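 also: forskolin and galanin both at EC90 stimulate the cells; cAMP rise reported by CNG channel membrane potential dye signal; 0% = forskolin plus galanin with DMSO and 100% = forskolin alone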
Target sequence (O60755 1-299 limits assumed): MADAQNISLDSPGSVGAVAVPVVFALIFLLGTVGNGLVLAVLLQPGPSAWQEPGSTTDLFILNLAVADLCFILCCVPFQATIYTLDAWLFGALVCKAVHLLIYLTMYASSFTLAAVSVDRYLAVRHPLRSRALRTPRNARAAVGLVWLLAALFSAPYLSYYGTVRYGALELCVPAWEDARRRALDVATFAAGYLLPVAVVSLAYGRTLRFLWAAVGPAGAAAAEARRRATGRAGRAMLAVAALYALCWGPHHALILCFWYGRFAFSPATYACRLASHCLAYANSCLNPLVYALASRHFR
Jurkat NFkB conf: inhibitors of the PMA/ionomycin-induced NF-kB reporter in Jurkat cells, retest. shares compounds with Jurkat NFkB inh. Jurkat NF-kB luciferase, 16 h. inhibition, % at 4 µM. 27% of 2,700 active. AID 435020;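 active = inhibition reaching about 45% at 4 µM in either replicate, limit read from the data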;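 also: plate controls were PMA/ionomycin stimulated DMSO wells for no effect and unstimulated DMSO wells for full effect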
* hit, by the source's call; . = not tested or not shown. Compounds with a hit are over-represented: about 2% of the library has one in this group of screens.

SMILES	Gli-Sufu block	697 NFkB inh	NR2F2 inh	Jurkat NFkB inh	GalR3 antagonist	Jurkat NFkB conf
C#CCNC(=O)C[C@H]1C[C@@]2(C(=O)OC)C(=C[C@H](C3CCCC3)O[C@@H]2C)N(Cc2cccc3ccccc23)C1=O	.	.	1	.	.	.
C=CS(=O)(=O)c1ccc(Oc2ccc(S(=O)(=O)C=C)cc2)cc1	6	3	75*	78*	-3	91*
Cc1ccc(NC(=O)N2CCc3ccccc32)cc1	-118	-248	-30	-131	-2	.
COc1ccc(C(=O)NCCNC(=O)c2ccc(OC)cc2)cc1	-3	3	-3	6	-2	.
O=c1c2sc(-c3ccccc3)cc2nc2n1CCC2	-47	-142	-19	-63	-4	.
COC(=O)c1cc(S(=O)(=O)N2CCOCC2)c(Cl)cc1N1CCOCC1	1	0	-7	-2	-3	.
O=C(Nc1ccccc1C(F)(F)F)c1cc2ccccc2o1	-94	-189	-63	-152	-12	-81
NC(=O)CC(NC(=O)Cc1ccc(Br)cc1)c1ccc(NC2CCCC2)c([N+](=O)[O-])c1 (stereo not given)	48	26	-9	51*	-3	29
c1nc(NCC2CCCOC2)c2cc(-c3ccc4c(c3)OCO4)ccc2n1 (stereo not given)	.	.	-16	.	.	.
COCCCNC(=O)C[C@H]1C[C@@]2(C(=O)OC)C(=C[C@H](C(C)(C)C)O[C@@H]2C)N(Cc2ccco2)C1=O	.	.	-1	.	.	.
COC(=O)/C(=C\Nc1ccc(Cl)cc1Cl)NC(=O)c1ccc(OC)cc1	-5	-2	2	66*	4	-1
CCOc1cc(-c2cc(-c3ccc(C)cc3)nc(N)c2C#N)ccc1O	2	-39	-7	51*	-2	14
CCOC(=O)c1[nH]c(C)c(C(=O)Nc2cc(OC)ccc2OC)c1C	6	7	-34	70*	-7	46
Brc1ccc(-c2ccccc2)cc1	18	13	3	6	-2	.
Cc1ccc(-c2nc3n(n2)Cc2ccccc2-3)cc1	-92	-236	-28	-73	-2	.
CCCCNC(=O)C[C@H]1C[C@@]2(C(=O)OC)C(=C[C@H](C(C)C)O[C@@H]2C2CC2)N(CCC2=CCCCC2)C1=O	.	.	-6	.	.	.
Cc1nc(Sc2nnnn2C)c2c3c(sc2n1)CCC3	50	-173	-6	64*	-2	53*
CCOC(=O)[C@@]12CN(C(=O)OC(C)(C)C)CC=C1N(Cc1ccc(OC)cc1)C(=O)[C@H]2CC(=O)N1CCCC1	.	.	11	.	.	.
CN1C(=O)[C@@](O)(c2cccn2C)c2cc(Cl)ccc21	.	.	-6	.	.	.
O=C(Nc1ccc(N2CCOCC2)c(Cl)c1)c1cccc(F)c1	-78	-143	-41	-152	6	-96
O=C(Nc1ccc(OC(F)F)c(Cl)c1)c1ccccn1	-109	-160	-52	-176	-9	-96
CCCC[C@H](C(=O)N(C)c1ccccc1)[C@@H](O)c1ccc(C(C)=O)cc1	.	.	-11	.	.	.
O=C(C1CCN(c2cncnc2)CC1)N1CCOCC1	.	.	8	.	.	.
CCOC(=O)CSC1=C(C#N)C(c2ccc(C)s2)CC(=O)N1 (stereo not given)	48	5	-9	57*	-9	49*
O=C(OC12CCCN(C1)/C(=C/c1ccccc1)C2)c1ccc(Cl)cc1 (stereo not given)	.	.	-26	.	.	.
SMILES	Gli-Sufu block	697 NFkB inh	NR2F2 inh	Jurkat NFkB inh	GalR3 antagonist	Jurkat NFkB conf
CC(C)N=c1cc2n(-c3ccc(Cl)cc3)c3ccccc3nc-2cc1Nc1ccc(Cl)cc1	16	-24	-3	73*	0	10
NC1(C#Cc2ccc3c(=O)c4ccccc4sc3c2)CCCCC1	31	-80	10	-3	0	.
O=C(NCCc1ccccc1)OCc1cn(Cc2ccc(F)c(F)c2)nn1	.	.	-17	.	.	.
O=C1N/C(=C\c2ccccc2)c2ccccc21	-7	-39	-15	14	-8	.
CC1=C(C)/C(=N\OS(=O)(=O)c2ccccc2)C=CC1=O	15	-69	.	55*	.	18
Cc1cc(N2CCOCC2)ccc1/C=C1\SC(=O)N(C(C)C)C1=O	-35	-101	-18	-170	3	-58
Cn1cccc1/C=C1\Cc2ccccc2C1=O	-1	-100	-29	-63	-1	.
N#CCC(CNc1ncc(C(F)(F)F)cc1Cl)OC(=O)c1c(F)cccc1F (stereo not given)	-3	-3	-5	75*	-12	21
N#CCC[C@H]1CC[C@]2(CCCN(C(=O)c3ccc4ccccc4n3)C2)O1	.	.	7	.	.	.
COc1ccccc1N1CCN(C(=O)CCC(=O)N2CCN(c3ccccc3OC)CC2)CC1	0	4	2	7	-12	.
